Each structure is given as a SMILES string. This is part of a sample that, as a whole, favours compounds with a hit. Of some 83,000 tested, about 20% had one in any assay.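 96-well plates, one dose, 48 hours. Percent growth reported; active if below 10.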 Values without a mark were called inactive. Calls of active or inactive are those of the source.

The assay deals with HL-60(TB) leukemia. Kind of assay: NCI-60 one-dose screen, 48 h (100 = growth as untreated, 0 = no growth, -100 = all killed). The settings on record: 10 µM unless noted.
With `NC(=O)c1c(NC(=O)/C=C/c2cccs2)sc2c1CCC(=O)C2`, the growth was 2.8% (active).
`CCOc1ccc(-c2cc(C3(S(=O)(=O)c4ccc(C)cc4)CC=CC3)on2)cc1`: the growth is 75.1%.
Consider `O=C1NC(=O)C(Cc2ccccc2)(Cc2ccccc2)N1`, for which the growth was 122%.
Take `CCCc1cc2c(cc1CN(Cc1cc3c(cc1CCC)OCO3)C(=N)OCC)OCO2`: the growth was 105%.
With `COc1cc(NC(C)CCCNC(=O)CCC(=O)NCCCNCCCCCCCCCCNCCCNC(=O)CCC(=O)NCCCC(C)Nc2cc(OC)cc3cccnc23)c2ncccc2c1` (stereo not given), the growth is 58.2% [8 µM].
On to `COC(=O)CC1=C(C)/C(=C/c2[nH]c(-c3ccc[nH]3)cc2OC)N=C1C`, for which the growth is -29.2% (active).
With `Cc1nccc2c3ccc(OCc4cn(-c5ccc(Br)cc5)nn4)cc3n(CC(C)C)c12`, the growth is -48.1% (active).
On to `COC(=O)C1=C(C)NC(C)=C(C(=O)OCC(C)C)C1c1ccccc1[N+](=O)[O-]` (stereo not given), for which the growth is 28.9%.
Regarding `O=C1c2ccccc2C(=O)c2sc(Nc3ccc(Cl)cc3)nc21`, the growth was -10.8% (active).
In the case of `COc1ccc(CCN2CCC(CN(C)Cc3cnn(-c4ccccc4)c3)CC2)cc1` it was 6.41% (active).
In the case of `O=C(Nc1cccc(Cl)c1)Oc1c(Cl)c(Cl)c(Cl)c(Cl)c1Cl`, the growth is 101%.
In the case of `COc1cc(/C=C/c2cc(/C=C/c3ccc(O)c(OC)c3)n(C(=O)c3ccc(Cl)cc3)n2)ccc1O` it was -12.4% (active); in that of `C#C[C@H]1CCCCCC1O` (stereo not given in full), 96.1%; in that of `CC(=O)Nc1c(C)cc(C)cc1C`, 99.8%.
As to `COc1ccc(C(=O)N2NC(=O)/C(=C/c3cn(-c4ccccc4)nc3-c3ccccc3)N=C2c2ccccc2)cc1`, the growth is 103%.

The record behind these values is PubChem BioAssay (NCI).
